Laboratory results as given in PubChem BioAssay (NCATS).
Several values for one entry are separate records, joined by “and”; a condition that tells them apart may be missing. Equal values may be shown once. Records with an inconclusive call do not appear. Activity calls are given as the source filed them. Unless noted, the call rests on the fitted dose curve; in most records, active means well fitted curve in the direction sought with a large enough effect; inconclusive means small, poorly fitted or top-dose-only effect, or another doubt; inactive means no such curve, though single readings can be large; an effect the other way counts as inactive or inconclusive.

What was measured:
[1] = Validation qHTS assay for inhibitors of Activation Induced Cytidine Deaminase (AID): UDG Counterscreen signal (AID 1347427); further: 0% is about no effect
In short: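 Fluorescence at 560 nm excitation, 665 nm emission reports UDG signal after 250 mM NaOH (2x) addition and 30 min. Enzymes (AID 1 uM, UDG 2 U/mL, at 4/3x) preincubated 10 min with compound, then 4 h with 4x 250 nM DJC20/DJC23 substrate at room temperature.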

[2] = molecular target: Single-stranded DNA cytosine deaminase (Homo sapiens) (UniProt Q9GZX7); experiment: Validation qHTS assay for inhibitors of Activation Induced Cytidine Deaminase (AID): AID signal (AID 1347429); further: on the % scale 0 is the no-effect control and ±100 the full control effect
Chain of Single-stranded DNA cytosine deaminase (Homo sapiens) (Q9GZX7 whole entry, looked up): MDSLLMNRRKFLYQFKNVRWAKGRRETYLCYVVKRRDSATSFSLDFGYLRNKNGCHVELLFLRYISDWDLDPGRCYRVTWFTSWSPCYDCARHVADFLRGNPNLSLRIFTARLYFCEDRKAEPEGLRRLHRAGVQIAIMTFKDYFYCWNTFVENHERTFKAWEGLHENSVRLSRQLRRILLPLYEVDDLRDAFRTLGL
In short: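 Steps: dispense AID with UDG; pin-transfer compound up to 114 uM final; add DJC20/DJC23 substrate and hold 4 hr at room temperature; add NaOH, hold 30 min; read FRET signal (540/590 nm).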

[3] = molecular target: Calcium and integrin-binding protein 1 (Homo sapiens) (UniProt Q99828); experiment: Validation qHTS for Identification of Calcium Integrin Binding protein 1 (CIB1) Competitor (AID 1508618); further: on the % scale 0 is the no-effect control and ±100 the full control effect
Chain of Calcium and integrin-binding protein 1 (Homo sapiens) (Q99828 whole entry, looked up): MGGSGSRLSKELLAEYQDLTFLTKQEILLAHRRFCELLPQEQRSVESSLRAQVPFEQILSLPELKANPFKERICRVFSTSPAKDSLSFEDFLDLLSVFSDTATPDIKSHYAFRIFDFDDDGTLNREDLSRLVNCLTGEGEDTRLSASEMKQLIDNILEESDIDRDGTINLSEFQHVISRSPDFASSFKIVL
In short: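 Displacement of FITC-alphaIIb peptide (100 nM) from CIB1-GST (1 uM) is monitored by polarization in quantitative HTS format; buffer carries 5 mM CaCl2 and 125 mM NaCl at pH 7.4, incubations are at room temperature.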

[4] = Primary qHTS for small molecule stabilizers of the endoplasmic reticulum resident proteome: Secreted ER Calcium Modulated Protein (SERCaMP) assay (AID 1508630); further: on the % scale 0 is the no-effect control and ±100 the full control effect
In short: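 The SH-SY5Y reporter protocol was run at 3 concentrations up to 38.3 uM (primary) or 11 concentrations (follow-up): 16 h compound, 100 nM thapsigargin for 4 h, then extracellular luciferase luminescence.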

Papain (Carica papaya) = Papain (Carica papaya) (UniProt P00784); experiment: Primary qHTS assay for inhibitors of the protease papain (AID 1645873);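 further: papain turnover of Z-FR-AMC read as the AMC fluorescence gain over 10 min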; further: potency means the concentration at half of the fitted maximal effect
Chain of Papain (Carica papaya) (P00784 whole entry, looked up, the tested form may be a part): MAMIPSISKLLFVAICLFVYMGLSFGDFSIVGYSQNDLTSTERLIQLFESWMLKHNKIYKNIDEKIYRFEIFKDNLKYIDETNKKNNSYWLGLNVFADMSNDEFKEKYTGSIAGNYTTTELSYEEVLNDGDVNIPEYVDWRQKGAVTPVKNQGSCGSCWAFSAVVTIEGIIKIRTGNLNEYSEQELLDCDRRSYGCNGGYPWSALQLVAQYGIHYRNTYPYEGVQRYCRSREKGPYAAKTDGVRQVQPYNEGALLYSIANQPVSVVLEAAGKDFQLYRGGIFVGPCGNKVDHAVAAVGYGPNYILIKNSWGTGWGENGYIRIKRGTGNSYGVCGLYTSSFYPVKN

[5] = Primary qHTS for inhibitors of nuclear receptor binding SET domain protein 2 (NSD2) in an isogenic RCH-ACV NSD2 p.E1099K mutant (9B) (AID 1645876); further: nearly all actives have a fitted effect of over 70% in size; further: potency means the concentration at half of the fitted maximal effect
[6] = Primary qHTS for inhibitors of nuclear receptor binding SET domain protein 2 (NSD2) in an RCH-ACV wild type WT cells (2C) (AID 1645877); further: nearly all actives have a fitted effect of over 70% in size; further: potency means the concentration at half of the fitted maximal effect
[7] = Primary qHTS for inhibitors of La Crosse Virus (LACV) - induced cell death in SH-SY5Y cells (AID 1508616);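 further: top concentration of the series differs between compounds; 0% = infected DMSO wells and 100% = uninfected DMSO wells; higher means more rescue of cells from virus-induced death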
In short: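 SH-SY5Y, 6000 cells/well; cpd via pin tool in DMSO; LACV 0.01 MOI; 6 d 37C 5% CO2; ATPLite, 5 min RT; luminescence normalized to ±virus DMSO controls.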

[8] = molecular target: Calcium and integrin-binding protein 1 (Homo sapiens) (UniProt Q99828); experiment: Primary qHTS for Identification of Calcium Integrin Binding Protein 1 (CIB1) Competitor (AID 1508620);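 further: GST tagged CIB1 binding a fluorescein labelled alphaIIb integrin peptide tracer; top concentration of the series differs between compounds; on the % scale 0 is the no-effect control and ±100 the full control effect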
In short: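 Fluorescence polarization competition: GST-tagged CIB1 (1 uM final) preincubated with compound 15 min at room temperature, then FITC-labelled alphaIIb peptide (100 nM final) added. After 15 min at room temperature, polarization read at Ex 480/Em 540.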

[9] = molecular target: Protein phosphatase 1D (Homo sapiens) (UniProt O15297); experiment: Rhodamine-PBP qHTS Assay for Modulators of WT P53-Induced Phosphatase 1 (WIP1) (AID 1347425); further: % of control where 0% means no effect
Chain of Protein phosphatase 1D (Homo sapiens) (O15297 whole entry, looked up): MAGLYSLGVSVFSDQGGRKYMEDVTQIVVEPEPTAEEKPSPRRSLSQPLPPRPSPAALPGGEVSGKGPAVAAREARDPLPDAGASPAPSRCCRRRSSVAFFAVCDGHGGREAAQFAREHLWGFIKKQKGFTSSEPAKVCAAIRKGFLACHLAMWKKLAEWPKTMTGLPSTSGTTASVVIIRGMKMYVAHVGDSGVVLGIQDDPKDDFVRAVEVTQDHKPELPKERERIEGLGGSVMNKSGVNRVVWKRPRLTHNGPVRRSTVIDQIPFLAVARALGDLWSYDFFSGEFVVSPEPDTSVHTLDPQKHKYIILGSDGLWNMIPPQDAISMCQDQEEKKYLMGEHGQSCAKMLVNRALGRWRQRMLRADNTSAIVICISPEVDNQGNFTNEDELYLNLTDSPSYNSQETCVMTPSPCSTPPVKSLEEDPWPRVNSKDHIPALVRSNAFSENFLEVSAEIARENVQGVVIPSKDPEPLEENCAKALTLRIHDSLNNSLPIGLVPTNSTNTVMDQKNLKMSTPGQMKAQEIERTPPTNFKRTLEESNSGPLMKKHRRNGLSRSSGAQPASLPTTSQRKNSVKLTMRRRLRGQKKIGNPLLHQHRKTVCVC
In short: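 5 nM WIP1 + 10 uM Rh-PBP, 50 mM Tris pH 7.5, 30 mM MgCl2, 1 mM TCEP, 0.1 mM EGTA, BSA; cpds pinned, 1 hr RT; + 10 uM phosphopeptide; fluorescence 1-min reads x 11 min; delta = f1 - f0.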

[10] = A High-Content qHTS Against Drug Library for the Identification of Small Molecules that Inhibit DYT1 Early Onset Primary Dystonia-Associated Cell Pathology (AID 1645839; calls by dose curve; further: series mostly up to about 46 µM)
In short: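 Cells were seeded and left for 24 h, then dosed with compound alongside tetracycline induction of mutant EGFP-TorsinA. They were incubated for 48 h, fixed in 4% paraformaldehyde, permeabilized and imaged for mislocalization (%pathology) and cell count.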

[11] = molecular target: Cytochrome P450 2D6 (Homo sapiens) (UniProt P10635); experiment: Cytochrome P450 family 2 subfamily D member 6 (CYP2D6) small molecule antagonists: luciferase biochemical (cell-free) qHTS assay (AID 1645840; active means well fitted curve in the direction sought with a large enough effect in the repeat runs; an effect the other way counts as inactive or inconclusive; further: nearly all actives have a fitted effect of over 55% in size; further: potency means the concentration at half of the fitted maximal effect)
Chain of Cytochrome P450 2D6 (Homo sapiens) (P10635 whole entry, looked up): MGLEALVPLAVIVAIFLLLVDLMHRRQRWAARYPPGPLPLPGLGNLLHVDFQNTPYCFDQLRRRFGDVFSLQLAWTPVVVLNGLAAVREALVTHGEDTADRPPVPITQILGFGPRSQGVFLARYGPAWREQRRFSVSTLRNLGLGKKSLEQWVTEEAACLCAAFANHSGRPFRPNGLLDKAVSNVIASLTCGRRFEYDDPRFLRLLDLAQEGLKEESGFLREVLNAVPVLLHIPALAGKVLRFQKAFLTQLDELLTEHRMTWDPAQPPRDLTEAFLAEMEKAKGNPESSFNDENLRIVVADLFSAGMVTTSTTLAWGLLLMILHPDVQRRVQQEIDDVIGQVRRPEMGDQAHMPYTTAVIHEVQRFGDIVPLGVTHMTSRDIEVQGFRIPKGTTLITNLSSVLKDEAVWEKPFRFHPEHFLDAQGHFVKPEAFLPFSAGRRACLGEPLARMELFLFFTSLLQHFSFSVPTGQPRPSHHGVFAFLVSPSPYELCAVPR
In short: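 P450-Glo CYP2D6 system: proluciferin substrate converted by enzyme to luciferin, read by luminescence proportional to activity. Enzyme-substrate mix with compound 10 min at room temperature, then NADPH regeneration 1 h before detection reagent.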

[12] = molecular target: Cytochrome P450 2C9 (Homo sapiens) (UniProt P11712); experiment: Cytochrome P450 family 2 subfamily C member 9 (CYP2C9) small molecule antagonists: luciferase biochemical (cell-free) qHTS assay (AID 1645842; active means well fitted curve in the direction sought with a large enough effect in the repeat runs; an effect the other way counts as inactive or inconclusive; further: nearly all actives have a fitted effect of over 55% in size; further: potency means the concentration at half of the fitted maximal effect)
Chain of Cytochrome P450 2C9 (Homo sapiens) (P11712 whole entry, looked up): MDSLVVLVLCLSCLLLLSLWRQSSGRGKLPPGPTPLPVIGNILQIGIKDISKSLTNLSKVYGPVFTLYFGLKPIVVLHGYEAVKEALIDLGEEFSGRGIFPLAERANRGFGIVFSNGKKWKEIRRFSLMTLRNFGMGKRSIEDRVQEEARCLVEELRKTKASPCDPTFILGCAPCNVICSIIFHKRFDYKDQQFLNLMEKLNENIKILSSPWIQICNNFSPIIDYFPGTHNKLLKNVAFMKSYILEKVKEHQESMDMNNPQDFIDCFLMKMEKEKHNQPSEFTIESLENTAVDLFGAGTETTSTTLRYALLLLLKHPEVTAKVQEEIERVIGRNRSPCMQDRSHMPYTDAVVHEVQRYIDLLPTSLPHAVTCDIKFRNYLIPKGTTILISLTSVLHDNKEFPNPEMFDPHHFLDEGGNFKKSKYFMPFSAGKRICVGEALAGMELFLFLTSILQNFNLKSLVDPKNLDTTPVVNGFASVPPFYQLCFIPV
In short: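 P450-Glo CYP2C9 system: proluciferin substrate with enzyme in mix containing 0.4% BSA, 10 min at room temperature, then NADPH regeneration solution added and incubated 1 h at 37C. Detection reagent stopped reaction; luminescence read after 20 min as RLU.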

[13] = Counterscreen qHTS for small molecule stabilizers of the endoplasmic reticulum resident proteome: GLuc-NoTag assay (AID 1508627);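 further: series mostly up to about 76 µM; 0% = thapsigargin alone and -100% = DMSO vehicle control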
In short: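 Counterscreen line: SH-SY5Y-GLuc-NoTag. Seed, 5 h; compound, 19 h; thapsigargin 100 nM, 4 h; 37C/5% CO2. Readout: secreted GLuc luminescence, coelenterazine 0.07x final, no lysis.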

[14] = Cell Viability qHTS for small molecule stabilizers of the endoplasmic reticulum resident proteome (AID 1508629); settings: cell viability counter-screen, 100 nM thapsigargin for final 4 h;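 further: compound exposure about 46 h in total before the viability read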; further: potency means the concentration at half of the fitted maximal effect
[15] = molecular target: N-terminal Xaa-Pro-Lys N-methyltransferase 1 (Homo sapiens) (UniProt Q9BV86); experiment: Confirmatory qHTS for Inhibitors of N-terminal methyltransferase 1 (NTMT1): MTaseGlo Assay (AID 1645874); further: potency means the concentration at half of the fitted maximal effect; nearly all actives have a fitted effect of over 65% in size
Chain of N-terminal Xaa-Pro-Lys N-methyltransferase 1 (Homo sapiens) (Q9BV86 whole entry, looked up): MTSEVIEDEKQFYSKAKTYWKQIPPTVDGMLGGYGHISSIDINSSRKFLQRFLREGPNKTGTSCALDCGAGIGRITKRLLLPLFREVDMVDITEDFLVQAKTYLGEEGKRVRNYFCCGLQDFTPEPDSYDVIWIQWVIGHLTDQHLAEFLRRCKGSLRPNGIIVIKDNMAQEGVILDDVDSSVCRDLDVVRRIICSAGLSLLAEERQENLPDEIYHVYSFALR
In short: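 Enzyme mix (125 nM NTMT1, 100 uM SAM) + compound, 15 min RT; + 1 uM SPKRIA, 30 min RT, dark; MTase-Glo reagent 30 min, detection solution 30 min; luminescence. % inhibition vs no-enzyme/DMSO controls, 4-parameter Hill fit.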

[16] = Confirmatory qHTS for small molecule stabilizers of the endoplasmic reticulum resident proteome: Secreted ER Calcium Modulated Protein (SERCaMP) assay (AID 1508628); further: series mostly up to about 76 µM; on the % scale 0 is the no-effect control and ±100 the full control effect; nearly all actives have a fitted effect of over 40% in size
In short: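 Reporter secretion upon ER calcium depletion (100 nM thapsigargin, 4 h, 37C) is measured as medium luminescence with coelenterazine, after 16 h compound pretreatment of SH-SY5Y-GLuc-SERCaMP cells; primary at three concentrations up to 38.3 uM, follow-up at 11 (up to 76.6 uM).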

COc1cc2nc(N3CCCN(C)CC3)nc(NC3CCN(Cc4ccccc4)CC3)c2cc1OC
active: Potency (Papain (Carica papaya)) 25.1 µM | Potency [5] 4.17 µM | Potency [6] 2.63 µM
inactive: outcome [1] | outcome [2] | outcome [3] | Potency [4]

CCCCS(=N)(=O)CCC(N)C(=O)O (configuration not stated)
inactive: outcome [1] | outcome [2] | Potency [7] | outcome [3] | outcome [8] | Potency [4] | Potency (Papain (Carica papaya)) | Potency [5] | Potency [6]

CC(C)(C)C(=O)OCOP(=O)(COCCn1cnc2c(N)ncnc21)OCOC(=O)C(C)(C)C
active: Potency [5] 7.5 µM and 7.42 µM | Potency [6] 6.68 µM and 7.42 µM
inactive: outcome [9] | outcome [8] | Potency [4] | Potency [10] | Potency [11] | Potency [12]

Oc1c(Cl)cc(Cl)c2cccnc12
inactive: outcome [9] | outcome [8] | outcome [13] | Potency [4]
active: Potency [14] 20 µM | Potency [5] 3.76 µM | Potency [6] 3.32 µM

O=C(O)CCn1c2c(c3ccccc31)C[C@H](NS(=O)(=O)c1ccc(F)cc1)CC2
active: Potency [12] 17.4 µM
inactive: outcome [9] | Potency [10] | Potency [11]

CC1CC2C3CCC4=CC(=O)C=C[C@]4(C)[C@@]3(F)[C@@H](O)C[C@]2(C)[C@@]1(O)C(=O)CO (some centres not stated)
inactive: outcome [1] | outcome [2] | Potency [7] | outcome [3] | outcome [8] | Potency [4] | Potency (Papain (Carica papaya))

NC(=O)N1c2ccccc2CC(=O)c2ccccc21
inactive: Potency [7] | Potency [4] | Potency [11] | Potency [12]

CCN(CC)CC#CCOC(=O)C(O)(c1ccccc1)C1CCCCC1 (configuration not stated)
active: Potency [11] 3.01 µM | Potency [12] 7.56 µM
inactive: outcome [1] | outcome [2] | Potency [7] | Potency [4] | Potency (Papain (Carica papaya))

CCN(CC)CCn1c(=O)c(Cc2ccc(OC)cc2)nc2ccccc21
active: Potency [11] 7.56 µM
inactive: outcome [1] | outcome [2] | Potency [7] | outcome [3] | outcome [8] | Potency [12] | Potency (Papain (Carica papaya)) | Potency [5] | Potency [6]

CC(=O)[C@H]1CC[C@H]2[C@@H]3CCC4=CC(=O)CC[C@]4(C)[C@H]3CC[C@]12C
inactive: outcome [1] | outcome [2] | Potency [7] | outcome [3] | Potency [4] | Potency (Papain (Carica papaya))

OCc1ccc(-c2nn(Cc3ccccc3)c3ccccc23)o1
inactive: outcome [1] | outcome [2] | Potency [7] | outcome [3] | Potency [4]
active: Potency (Papain (Carica papaya)) 25.1 µM | Potency [5] 3.72 µM | Potency [6] 4.17 µM

N=C(N)c1ccc(OCCCCCOc2ccc(C(=N)N)cc2)cc1
active: Potency [5] 4.73 µM and 3.72 µM | Potency [6] 4.22 µM and 4.68 µM
inactive: outcome [9] | outcome [8] | Potency [10] | Potency [11]

COc1cc2ncnc(Nc3cccc(Cl)c3)c2cc1OC
inactive: outcome [1] | outcome [2] | Potency [7] | outcome [3] | outcome [8] | Potency [4] | Potency (Papain (Carica papaya))
active: Potency [12] 8.49 µM | Potency [15] 12.6 µM | Potency [5] 11.5 µM | Potency [6] 12.9 µM

O=C(O)C1CCCN(CCC=C(c2ccccc2)c2ccccc2)C1 (configuration not stated)
inactive: outcome [1] | outcome [2] | Potency [7] | outcome [3] | outcome [8] | Potency [4] | Potency (Papain (Carica papaya)) | Potency [5] | Potency [6]

CN(C)c1ccc(C(=C2C=CC(=[N+](C)C)C=C2)c2ccc(N(C)C)cc2)cc1
active: Potency [11] 3.09 µM | Potency [5] 33.5 nM and 296 nM | Potency [6] 42.2 nM and 263 nM
inactive: outcome [9] | outcome [8] | Potency [4]

Cc1ccc(S(=O)(=O)N[C@@H](Cc2ccccc2)C(=O)CCl)cc1
inactive: outcome [1] | outcome [2] | Potency [4] | Potency (Papain (Carica papaya))
active: Potency [5] 13.2 µM | Potency [6] 11.8 µM

COC(=O)Nc1nc2ccc(C(=O)c3ccccc3)cc2[nH]1
inactive: outcome [9] | Potency [11] | Potency [12]
active: Potency [5] 211 nM and 417 nM | Potency [6] 106 nM and 372 nM

CCc1c2c(nc3ccc(OC(=O)N4CCC(N5CCCCC5)CC4)cc13)-c1cc3c(c(=O)n1C2)COC(=O)[C@]3(O)CC
inactive: outcome [9] | Potency [4] | Potency [11] | Potency [12]
active: Potency [5] 750 nM and 235 nM | Potency [6] 596 nM and 118 nM

C#CCN[C@@H]1CCc2ccccc21
inactive: outcome [9] | Potency [7] | Potency [10] | Potency [12] | Potency [5] | Potency [6]

S=P(N1CC1)(N1CC1)N1CC1
inactive: Potency [7] | outcome [8] | outcome [13] | Potency [16] | max response [14] 22.2% | Potency [10] | Potency [5] | Potency [6]
active: Potency [11] 53 µM | Potency [12] 36.4 µM

N[C@@H](Cc1ccc(O)c(O)c1)C(=O)O
inactive: Potency [7] | outcome [3] | outcome [8] | Potency (Papain (Carica papaya)) | Potency [5] | Potency [6]

CCN1CCCC1CNC(=O)c1cc(S(N)(=O)=O)ccc1OC (configuration not stated)
inactive: outcome [1] | outcome [2] | Potency [7] | outcome [3] | Potency (Papain (Carica papaya))

C[C@@H](CN1CC(=O)NC(=O)C1)N1CC(=O)NC(=O)C1
inactive: outcome [9] | outcome [8] | Potency [4] | Potency [10] | Potency [11] | Potency [12]
active: Potency [5] 16.8 µM and 5.25 µM | Potency [6] 8.33 µM

NC(=O)c1ccc2[nH]ccc2c1
inactive: outcome [1] | outcome [2] | Potency [7] | outcome [3] | outcome [8] | Potency (Papain (Carica papaya)) | Potency [5] | Potency [6]

CNCC[C@H](Oc1cccc2ccccc12)c1cccs1
inactive: outcome [9] | outcome [8] | outcome [13] | Potency [16] | Potency [12]
active: Potency [5] 23.7 µM | Potency [6] 23.7 µM

O=C(O)c1cccnc1
inactive: outcome [9] | Potency [4] | Potency [10] | Potency [11] | Potency [5] | Potency [6]

CC1=NN(c2ccccc2)C(=O)C1
inactive: outcome [9] | Potency [7] | Potency [10] | Potency [5] | Potency [6]

CCOC(=O)[C@H](CCc1ccccc1)N[C@H]1CCc2ccccc2N(CC(=O)O)C1=O
active: Potency [12] 4.9 µM
inactive: outcome [9] | Potency [7] | Potency [5] | Potency [6]
